The text below walks through data of PubChem BioAssay (NCI).

The panel holds about 83,000 compounds, 20% with a hit somewhere; the sample as a whole holds those more often.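 The endpoint reported here, percent growth, reads 100 for growth as untreated, 0 for no net growth and -100 for all cells dead.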 Unmarked numbers belong to inactive results. The source made the active and inactive calls. The calls were made as follows: active = growth percent below 10; inactive = the rest.

Assay in all cases: NCI-60 one-dose screen, 48 h (100 = growth as untreated, 0 = no growth, -100 = all killed)
Settings in all cases: 10 µM unless noted

Assay [1] deals with DU-145 prostate.
The test system of assay [2] is K-562 leukemia.
The subject of assay [3] is MALME-3M melanoma.
Assay [4] relates to MDA-MB-231 breast.
Assay [5] relates to RXF 393 renal.
The test system of assay [6] is SF-268 CNS.
Assay [7] concerns SF-295 CNS.
For assay [8], the system named is SF-539 CNS.
Assay [9] deals with UACC-257 melanoma.
Assay [10] deals with M14 melanoma.
Assay [11] has as its system HCT-15 colon.
Assay [12] has as its system HT29 colon.
In assay [13] the test system is SNB-75 CNS.
Assay [14] concerns SNB-19 CNS.
Assay [15] relates to U251 CNS.
The test system of assay [16] is PC-3 prostate.
The test system of assay [17] is SK-MEL-5 melanoma.
The subject of assay [18] is UACC-62 melanoma.
The subject of assay [19] is LOX IMVI melanoma.
Assay [20] has as its system SK-MEL-28 melanoma.

For the compound `Nc1nc2c(c3ncccc13)C(c1cccc(Cl)c1)Cc1ncccc1-2` (stereo not given), the growth in [1] is 21.5%; in assay [2], 14%; in [3], 67.7%; in assay [4], 28.8%; in assay [5] it was 10.7%; in assay [6], 45.6%. The growth in assay [7] was 0.813% (active); in [8], -19.9% (active); in assay [9], 63.6%; in [10] it was 6.41% (active); in assay [11], 22.2%; in [12], 2.28% (active). In addition, the growth in [13] was 32.5%; in assay [14], 21.1%; in assay [15], 16%; in [16], 18.3%; in assay [17], 29.3%; in assay [18], 22.1%. In addition, the results for the growth in assay [19] and in [20] were 36.8% and 63.9%, respectively.
On to `CCN1C(=O)N(CC)C2C1NN=c1s/c(=C\c3ccc(C(F)(F)F)cc3)c(=O)n12` (stereo not given), for which the growth in [1] was 6.72% (active); in assay [2] it was 7.4% (active); in assay [3], 49.5%; in [4] it was 9% (active); in [5] it was 24.1%; in [6], 53.5%. For the same compound, the growth in assay [7] was 14.1%; in assay [8], -21.6% (active); in assay [9], 48.9%; in assay [10], 6.9% (active); in assay [11] it was 9.86% (active); in assay [12], 1.55% (active). Also, the growth in [13] was 15%; in assay [14] it was 24%; in [15], 6.65% (active); in assay [16], 22.6%; in [17], 6.27% (active); in assay [18], 30.9%. The values for the growth in assay [19] and in assay [20] were 17.4% and 55.8%, respectively.
Turning to `COc1ccc(CNc2c3ccccc3nc3ccccc23)c(OC)c1`, the growth in assay [1] was 49.4%; in assay [2], 13.2%; in assay [3], 67%; in assay [4] it was 43.6%; in assay [5], 33.4%; in assay [6], 65.7%. In addition, the growth was 36.3% in assay [7]; 14.6% in [8]; 74.6% in assay [9]; 43.8% in assay [10]; 26% in assay [11]; 13.8% in assay [12]. Further, the growth was 64.5% in assay [13]; 33.5% in assay [14]; 41.8% in assay [15]; 47.1% in assay [16]; 70.3% in [17]; 54.5% in [18]. For the same compound, the growth in assay [19] is 17.7%; in assay [20], 69.3%.
For the compound `CC(C)CCN(CCC(C)C)CC(O)c1cc2c(c3ccccc13)CCCC2` (stereo not given), the growth in [1] is 60.8%; in assay [2], 43.5%; in assay [3] it was 94.3%; in assay [4], 37.7%; in assay [5], 62.1%; in assay [6], 71.9%. Further, the growth in assay [7] is 76.5%; in [8] it was 82.1%; in [9], 99.4%; in assay [10] it was 89.3%; in assay [11] it was 59.4%; in [12], 32.2%. Besides, the growth in [13] is 91.6%; in assay [14] it was 97.8%; in assay [15], 72.9%; in assay [16], 66.4%; in [17] it was 72.7%; in assay [18], 49.8%. For the same compound, the growth in [19] was 51.9%; in assay [20], 94.7%.
`NC1(CO)COC(c2ccccc2)OC1` (stereo not given): the growth in [1] was 115%; in assay [2], 89.5%; in [3], 109%; in assay [4] it was 112%; in assay [5], 104%; in [6] it was 110%. The growth in [7] was 113%; in assay [8], 109%; in assay [9], 98.4%; in assay [10], 118%; in [11], 113%; in [12], 96.7%. Moreover, the growth was 120% in [13]; 111% in assay [14]; 97.5% in [15]; 99% in [16]; 96.1% in [17]; 111% in assay [18]. Besides, the growth in assay [19] was 107%; in assay [20], 118%.
For `CN1C(=O)/C(=C/c2ccc(C(=O)Nc3ncc(Cc4cccc(Cl)c4)s3)cc2)SC1=S`, the growth is 66.3% in assay [1]; 55.1% in assay [2]; 67.9% in assay [3]; 77.4% in [4]; 64.4% in assay [5]; 61.7% in assay [6]. For the same compound, the growth in assay [7] was 31%; in [8], 67.5%; in [9], 79.8%; in assay [10] it was 17%; in assay [11], 35.3%; in assay [12] it was 61.1%. For the same compound, the growth was 73.6% in assay [13]; 73.5% in assay [14]; 65.2% in assay [15]; 73.3% in assay [16]; 25.7% in assay [17]; 20.4% in assay [18]. For the same compound, the values for the growth in assay [19] and in assay [20] were 22.7% and 63.4%, respectively.
Regarding `O=C(/C=C/c1ccc(Cl)cc1)c1cccc(OCCCOc2cccc(C(=O)/C=C/c3ccc(Cl)cc3)c2)c1`, the growth is 113% in assay [1]; 88.8% in assay [2]; 109% in assay [3]; 110% in assay [4]; 106% in assay [5]; 105% in [6]. The growth in [7] is 100%; in assay [8], 112%; in assay [9], 98.6%; in assay [10] it was 98.6%; in assay [11], 90.3%; in [12] it was 98.6%. The growth in assay [13] is 91.5%; in [14], 99.1%; in assay [15], 86.3%; in [16], 104%; in assay [17], 102%; in assay [18], 90%. Moreover, the growth in assay [19] was 99.1%; in assay [20], 102%.
Take `O=C(Nc1ccccc1O)c1ccc(CNC(=O)c2ccsc2Nc2ccnc(C(F)(F)F)c2)cc1`: the growth in assay [1] is 30.6%; in assay [2], 9.19% (active); in [3], 9.89% (active); in assay [4], 39.1%; in assay [5], 0.801% (active); in [6], 40.2%. The growth was 2.43% (active) in [7]; 42.4% in assay [8]; 6.92% (active) in [9]; 45.2% in assay [10]; 28% in assay [11]; 28.7% in assay [12]. Also, the growth was 47.8% in assay [13]; 52.3% in assay [14]; 1.39% (active) in assay [15]; 14.5% in assay [16]; -8.81% (active) in [17]; 9.79% (active) in [18]. In addition, the results for the growth in assay [19] and in [20] were 34.5% and 51.3%, respectively.
On to `NC(N)=NS(=O)(=O)c1ccc(NC2=C(I)C(=O)c3ncccc3C2=O)cc1`, for which the growth in assay [1] is 105%; in assay [2], 94.2%; in [3], 103%; in assay [4], 92.7%; in [5] it was 108%; in assay [6], 90.5%. In addition, the growth is 103% in assay [7]; 97.4% in assay [8]; 97.1% in assay [9]; 111% in [10]; 103% in assay [11]; 106% in [12]. Also, the growth in [13] was 67.9%; in [14], 98.7%; in assay [15], 110%; in assay [16], 92.1%; in assay [17], 97.9%; in assay [18], 94.2%. Also, the growth in assay [19] is 95%; in [20], 135%.
As to `Cc1ccc(/C=C/C(=O)Nc2ncc(Cc3ccc(F)cc3)s2)o1`, the growth is 55.6% in [1]; 20.3% in assay [2]; 45.9% in assay [3]; 77.7% in [4]; 66.9% in [5]; 53.3% in assay [6]. Moreover, the growth is 35% in assay [7]; 48.2% in assay [8]; 76.3% in assay [9]; 33.5% in [10]; 22% in [11]; 21.6% in assay [12]. For the same compound, the growth in assay [13] was 52.1%; in [14], 68.7%; in [15], 47.5%; in [16], 38.4%; in [17], 45.3%; in assay [18] it was 31.5%. Further, the growth in assay [19] is 40.6%; in assay [20] it was 59.7%.
For the compound `COc1cc(/C=C/C(=O)/C=C(O)/C=C/c2ccc(OC(=O)C34CC5CC(CC(C5)C3)C4)c(OC)c2)ccc1OC(=O)C12CC3CC(CC(C3)C1)C2`, the growth in assay [1] was 113%; in assay [2], 106%; in [3], 97%; in assay [4], 103%; in assay [5], 106%; in [6], 95.6%. Moreover, the growth is 99.2% in [7]; 95.2% in assay [8]; 112% in assay [9]; 102% in assay [10]; 99.3% in [11]; 104% in [12]. For the same compound, the growth in assay [13] was 90%; in [14] it was 101%; in assay [15], 104%; in [16], 101%; in assay [17], 105%; in [18] it was 98.8%. Also, the results for the growth in assay [19] and in assay [20] were 95.3% and 100%, respectively.
Take `O=C(CSc1nnc(-c2cc(-c3ccccc3)nc3ccccc23)n1-c1ccccc1)Nc1ccc(C(=O)/C=C/c2ccc(Cl)cc2)cc1`: the growth in [1] was 94.6%; in assay [2], 65.8%; in [3], 99.5%; in assay [4], 78.5%; in assay [5], 103%; in assay [6] it was 94.4%. Further, the growth was 97.9% in assay [7]; 96.7% in assay [8]; 103% in assay [9]; 92.6% in assay [10]; 73.5% in [11]; 76.2% in [12]. Also, the growth is 97.3% in assay [13]; 101% in [14]; 93.9% in assay [15]; 81% in assay [16]; 91.4% in [17]; 67.9% in assay [18]. Further, the growth in assay [19] was 94.3%; in assay [20] it was 99.8%.
`CC[N+]1(CC)CC[N+]2(CCCC(C)CC2)CC1` (stereo not given): the growth in assay [1] is 111%; in assay [2], 107%; in [3], 97.6%; in [4], 106%; in assay [5], 113%; in assay [6], 108%. For the same compound, the growth in assay [7] is 98.8%; in [8], 99.2%; in assay [9], 98.2%; in [10], 106%; in [11], 104%; in assay [12], 99.7%. The growth was 115% in assay [13]; 102% in [14]; 111% in assay [15]; 96.6% in [16]; 104% in [17]; 100% in assay [18]. For the same compound, the growth in assay [19] was 105%; in assay [20], 104%.
Regarding `O=c1c2ccccc2c(=O)c2c1sc1c(=O)c3ccc(O)cc3c(=O)c12`, the growth was -98.5% (active) in [1]; -11.6% (active) in assay [2]; -96.5% (active) in assay [3]; -13.5% (active) in assay [4]; -84% (active) in assay [5]; -32.1% (active) in assay [6]. For the same compound, the growth is -94.3% (active) in [7]; -97.1% (active) in assay [8]; -95.2% (active) in [9]; -87.5% (active) in [10]; -65.4% (active) in [11]; -47.4% (active) in assay [12]. Further, the growth in assay [13] was -96.4% (active); in assay [14], -92% (active); in assay [15], -65.8% (active); in [16], -12.7% (active); in assay [17], -96.2% (active); in assay [18] it was -73.2% (active). Moreover, the growth in assay [19] is -61% (active); in [20] it was -65% (active).
